From PubChem BioAssay (Tox21)
Values joined by “and” are separate entries in the source; they are usually repeats but may differ in a detail not shown here. Equal values may be shown once. Results filed as inconclusive are left out. Entries that show only a call come without a potency. Active and inactive are the calls of the source. Calls come from the whole dose curve; as a rule, active = well fitted inhibition curve with a large enough effect in the repeat runs; inconclusive = weak or mixed curves; inactive = flat fitted curve, though single readings scatter.
Potency is the fitted concentration of half-maximal effect.

Each molecule was assayed against Voltage-gated inwardly rectifying potassium channel KCNH2 (Homo sapiens) (UniProt Q12809) (assay: Human Ether-a-go-go-Related Gene (hERG) channel small molecule antagonists: fluorescence cell-based qHTS assay (AID 1671200; note: nearly all actives have a fitted effect of over 50% in size)). Details: hERG-U2OS cells, FluxOR thallium flux fluorescence; series mostly up to 76.8 µM.
Voltage-gated inwardly rectifying potassium channel KCNH2 (Homo sapiens), sequence (Q12809 whole entry, looked up): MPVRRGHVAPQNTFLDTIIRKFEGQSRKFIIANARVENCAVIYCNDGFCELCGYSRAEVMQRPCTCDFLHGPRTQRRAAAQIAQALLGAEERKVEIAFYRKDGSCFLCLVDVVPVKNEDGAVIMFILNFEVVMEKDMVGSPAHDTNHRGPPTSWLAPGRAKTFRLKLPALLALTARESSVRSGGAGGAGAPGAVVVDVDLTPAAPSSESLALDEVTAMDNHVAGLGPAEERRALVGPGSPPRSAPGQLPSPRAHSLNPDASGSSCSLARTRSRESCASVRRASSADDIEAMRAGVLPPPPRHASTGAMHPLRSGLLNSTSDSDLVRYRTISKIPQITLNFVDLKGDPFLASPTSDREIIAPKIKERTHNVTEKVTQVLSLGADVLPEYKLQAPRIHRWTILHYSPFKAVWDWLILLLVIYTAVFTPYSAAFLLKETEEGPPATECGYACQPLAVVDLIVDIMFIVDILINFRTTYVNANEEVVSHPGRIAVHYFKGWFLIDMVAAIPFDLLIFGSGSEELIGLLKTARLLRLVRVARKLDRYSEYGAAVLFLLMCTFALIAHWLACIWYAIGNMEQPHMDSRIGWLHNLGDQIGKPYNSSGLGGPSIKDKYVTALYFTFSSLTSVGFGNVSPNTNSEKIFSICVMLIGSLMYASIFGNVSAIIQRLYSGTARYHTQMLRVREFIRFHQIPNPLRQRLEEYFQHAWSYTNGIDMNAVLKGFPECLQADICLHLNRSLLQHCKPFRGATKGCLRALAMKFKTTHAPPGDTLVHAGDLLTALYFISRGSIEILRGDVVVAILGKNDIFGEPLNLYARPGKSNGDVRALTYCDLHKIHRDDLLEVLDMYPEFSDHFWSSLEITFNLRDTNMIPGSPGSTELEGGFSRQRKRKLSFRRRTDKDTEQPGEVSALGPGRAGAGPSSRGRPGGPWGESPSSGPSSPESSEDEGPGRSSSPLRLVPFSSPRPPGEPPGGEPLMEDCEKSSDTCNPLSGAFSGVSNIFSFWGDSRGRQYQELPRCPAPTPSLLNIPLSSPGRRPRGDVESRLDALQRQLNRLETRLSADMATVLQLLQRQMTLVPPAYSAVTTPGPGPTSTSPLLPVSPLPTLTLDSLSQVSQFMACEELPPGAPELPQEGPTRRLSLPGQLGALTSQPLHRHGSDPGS
How it was run: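 Fluorescence at 540 nm emission (480 nm excitation) was recorded kinetically for 2 min at 1-second intervals once the thallium-containing stimulus reached cells previously loaded with FluxOR II dye.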
`CN1CCC[C@H]1c1cccnc1` was tested, and the Potency was “inactive”. In the case of `C=CCc1ccc(O)c(OC)c1`, the Potency was “inactive”. For `Oc1ccccc1`, the Potency was “inactive”. For `CN(C)C(=S)SC(=S)N(C)C`, the Potency was “inactive”. For `CCN(CC)C(=O)c1cccc(C)c1`, the Potency was “inactive”. For `CCCCC1(COC(=O)CCC(=O)O)C(=O)N(c2ccccc2)N(c2ccccc2)C1=O`, the Potency was “inactive”. With `NC(=O)n1c(O)c(C(=O)c2cccs2)c2cc(Cl)ccc21` the Potency was “inactive”. With `CCCC[P+](CCCC)(CCCC)CCCC` the Potency was 21.8 µM (active) and 22.3 µM (active) and 12.3 µM (active). `NS(=O)(=O)c1cc2c(cc1Cl)NCNS2(=O)=O` was tested, and the Potency was “inactive”. For `O=C(O)CC(O)C(=O)O` (stereo not drawn), the Potency was “inactive”. `O=C1NS(=O)(=O)c2ccccc21` was tested, and the Potency was “inactive”. For `O=C1NC(=O)C(c2ccccc2)(c2ccccc2)N1`, the Potency was “inactive”. In the case of `CCCCNC(=O)NS(=O)(=O)c1ccc(C)cc1`, the Potency was “inactive”.
